# In the library only some 5.3% were active in any assay of this set; here they are far more common.
# HP1b binding inh: inhibitors of HP1-beta chromodomain binding to methylated histone tails; AlphaScreen HP1-beta / biotin-H3K9me3 peptide binding; Potency, µM (top dose mostly 114 µM), most hits filed as inhibitors; 390,000 compounds, 0.56% hits; further: nearly all actives have a fitted effect of over 70% in size
#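 AlphaScreen: HP1-beta (50 nM) preformed 30 min with biotin-H3(1-18)K9me3 peptide (50 nM) in PBS pH 7.4, 0.01% Tween-20. Compound added for 30 min at RT, then streptavidin donor/nickel chelate acceptor beads (10 ug/mL) for 30 min.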
# TDP1 block: blocks human tyrosyl-DNA phosphodiesterase 1. Potency, µM (series often up to 130 µM), hits mostly inhibitors. recombinant TDP1, AlphaScreen DNA substrate cleavage. Q9NUW8. 350,000 compounds, 0.28% hits; further: nearly all actives have a fitted effect of over 40% in size
#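 Recombinant human Tdp1 (E. coli-expressed, 1 nM final) preincubated with compounds 15 min at room temperature, then 5'-biotin/3'-phosphotyrosine-FITC DNA substrate (15 nM final) added for 5 min. AlphaScreen beads (10 ug/ml final) added 10 min; cleavage lowers signal.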
# Six1-Eya2 blk: blocks human Six1 binding to Eya2; Q15475+O00167; AlphaScreen GST-Six1/His-Eya2 binding, biochemical; active compounds read low; activity change, % (concentration not given with the values); 360,000 compounds, 0.56% hits; AID 651725; in the data active means activity change below about -65%; inconclusive means mostly about -30% to -63%
#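 GST-Six1 + His-Eya2 (5X stock: 250/500 nM); Tris pH 8.0, 300 mM NaCl, 0.05% BSA, 0.02% Tween 20; GSH donor/Ni acceptor beads; 1 h 37 °C dark; AlphaScreen readout.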
# CtBP-E1A inh: CtBP/E1A binding inhibition; AlphaScreen GST-E1A/His-CtBP binding, 1536-well; active compounds read low; 340,000 compounds, 0.49% hits; activity change, % (test concentration not listed); in the data active means activity change below about -65%; inconclusive means mostly about -30% to -63%
#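 Homogeneous bead-based format: GST-tagged E1A captured on glutathione donor beads, His-tagged CtBP on nickel acceptor beads; compounds precede bead addition by 2 h at 37 °C.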
# BAZ2B block: blocks human BAZ2B; Q9UIF8; AlphaScreen BAZ2B-H3K14Ac peptide displacement; Potency, µM (doses to about 114 µM), most hits filed as inhibitors; 360,000 compounds, 4.4% hits; further: nearly all actives have a fitted effect of over 60% in size
#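 Inhibition is scored as reduced AlphaScreen emission. The BAZ2B/b-H3(5-23)K14Ac complex (50 nM each) in PBS pH 7.4, 0.01% Tween-20 meets compound (up to 110 uM) for 30 min at RT before bead addition.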
# JMJD2A Tudor: blocks the human JMJD2A Tudor domain; O75164; AlphaScreen JMJD2A-Tudor / H3K4me3 peptide binding; Potency, µM (top dose mostly 114 µM), most hits filed as inhibitors; 390,000 compounds, 4.4% hits; further: nearly all actives have a fitted effect of over 50% in size
# A number is an active result; . = inactive; ? = inconclusive; / = no result shown; [ ] = dose if it differs, or a comment. Unless noted, the call rests on the fitted dose curve; in most records, active means well fitted inhibition curve with a large enough effect; inconclusive means small, poorly fitted or top-dose-only effect; inactive means no such curve, though single readings can be large or run the other way.
SMILES,HP1b binding inh,TDP1 block,Six1-Eya2 blk,CtBP-E1A inh,BAZ2B block,JMJD2A Tudor
COc1ccc(OC)c(NC(=O)CSC2=Nc3ccccc3C3=NC(CCC(=O)NCCc4ccccc4)C(=O)N23)c1 (stereo unspecified),.,.,/,/,.,.
CCc1nn2cc(C(=O)c3cc(Cl)ccc3O)cnc2c1-c1ccc(F)cc1,?,.,.,.,?,50µM
Fc1ccc(-n2c(CN3CCCCC3)n[nH]c2=S)cc1,.,.,.,.,.,?
CC(NC(=O)c1ccc(NC(=O)c2nsc3ccccc23)cc1)c1ccccc1 (stereo unspecified),.,.,/,/,.,.
COc1cccc(N=Nc2c(=O)[nH]n3c(=O)c4c([nH]c23)CCC4)c1,?,?,?,.,45µM,50µM
CC(C)Cc1nc2ccc(N)cc2[nH]1,.,.,.,.,.,22µM
CCC(CC)N1CCN(S(=O)(=O)c2ccc(OC)cc2)CC1,?,/,.,.,50µM,1.6µM
Cn1c(CSCc2ccc(Cl)c(Cl)c2)n[nH]c1=S,.,.,.,.,.,89µM
CC(C)c1ccc(CN(C)CC(O)c2ccccc2)cc1 (stereo unspecified),.,.,.,.,89.1µM,.
Cc1ccc(NC(=O)Cn2c(=O)n(CCCCC(=O)NCCc3ccccc3)c(=O)c3ccccc32)cc1,.,.,/,/,.,.
C=Cc1ccc(Cn2c(C)c(CNCc3cccc(Br)c3)c(C(=O)O)c2C)cc1,.,.,/,/,?,.
COc1cccc(OCCCCN2CCCCC2)c1,.,.,.,.,?,8.9µM
CC(C)(C)N(CC#CCC(O)(c1ccccc1)c1ccccc1)CCO,.,.,.,/,79µM,22µM
CC(C)N1C/C(=C/c2ccsc2)C(=O)/C(=C/c2ccsc2)C1,.,.,.,.,45µM,?
Cc1ccc(C(=O)OC(C)C(=O)NC(C)CCc2ccccc2)o1 (stereo unspecified),.,.,.,/,.,.
COC(=O)C1(C(=O)OC)CC2=CCC3C(=O)N(c4ccccc4)C(=O)C3C2Cc2ccccc2[C@@H]1C[N+](=O)[O-] (stereo partly specified),/,.,/,/,/,/
CN(C)/C=C1\SC(=S)N(c2ccc(Br)cc2)C1=O,.,.,.,.,40µM,?
CCOc1ccc(-n2c(CCC(=O)O)ccc2-c2ccc(Br)cc2)cc1,?,/,/,/,40µM,?
Cc1ccc(Nc2nc(-c3c(C)nc4ncccn34)cs2)cc1,.,.,-74.6,-90.1,?,?
CCN(CCCNC(=O)CN1N=C(c2ccccc2)CCC1=O)c1cccc(C)c1,?,.,/,/,?,?
c1coc(-c2ncc[nH]2)c1,.,.,.,.,?,.
Cc1ccc(/C=N/N=C2/NC(=O)C(CC(=O)Nc3ccccc3)S2)o1 (stereo unspecified),.,.,.,.,.,.
Nc1nc(-c2ccccc2)c(CC(=O)O)s1,/,/,.,.,/,/
COc1cc(C(C)=NNC(=O)c2ccncc2)ccc1O,.,/,.,.,/,32µM
Cc1cc(C)c(S(=O)(=O)NCC(c2ccc(N(C)C)cc2)N2CCOCC2)c(C)c1 (stereo unspecified),?,.,/,/,40µM,50µM
SMILES,HP1b binding inh,TDP1 block,Six1-Eya2 blk,CtBP-E1A inh,BAZ2B block,JMJD2A Tudor
CCOc1ccccc1NC(=O)c1cc2cc3cc(C)ccc3nc2s1,.,.,/,/,.,.
O=C(CN1C(=O)NC2NC(=O)NC21)N/N=C/c1ccccc1O (stereo unspecified),.,.,-91,-90,?,.
O=C(CSc1cn(CCNC(=O)c2ccccc2F)c2ccccc12)Nc1ccc(F)cc1,.,.,/,/,.,.
O=S(=O)(c1ccccc1)N1CCN(Cc2ccccc2)CC1,.,.,.,.,.,.
CC(C)NC1=C(Cl)C(=O)c2ccccc2C1=O,15.8µM,.,?,?,25.1µM,39.8µM
COc1cc(Cl)c(C)cc1NC(=O)c1cc2c(Cl)nc3ccc(C)cc3c2s1,.,.,/,/,?,.
CCN1CCN(C(c2ccc(C)cc2)c2sc3nc(-c4ccco4)nn3c2O)CC1 (stereo unspecified),.,.,/,/,.,.
CN(C(=O)CCc1nc(-c2ccccc2F)no1)c1ccc(Cl)cc1,.,.,/,/,.,.
Cc1cc(C(=O)N/N=C/c2cccc([N+](=O)[O-])c2O)n[nH]1,.,.,-91.2,/,31.6µM,50.1µM
COc1cc(/C=N/Nc2ccccc2[N+](=O)[O-])cc(OC)c1O,.,.,.,.,?,.
S=c1[nH]c(-c2ccccc2)cn1/N=C/c1cccnc1,.,.,.,.,.,0.79µM
Cc1ccc(C)c(SC2=NS(=O)(=O)c3ccccc32)c1,/,.,/,/,/,.
OCC1CCCN(Cc2ccc(-c3ccccc3)cc2)C1 (stereo unspecified),?,.,.,.,?,2.2µM
O=c1oc2ccc3ccccc3c2cc1-c1nnc(Nc2ccc(Cl)cc2Cl)s1,.,.[12.3 µM],/,/,.,.
O=C(Nc1nc2n(n1)C(c1ccccc1)C=C(c1ccc(Cl)cc1)N2)c1ccco1 (stereo unspecified),.,/,/,/,79µM,?
CC1CCN(c2ccc3c(c2)S(=O)(=O)c2cccc(C(=O)NCc4ccc(F)cc4)c2C3=O)CC1,.,.,.,.,.,.
COc1cccc(C(=O)N(Cc2ccc(N(C)C)cc2)Cc2ccco2)c1,?,.,/,/,22µM,40µM
CCOC(=O)CSC1=C(C#N)C(=O)NC(c2ccc(OC)cc2)S1 (stereo unspecified),.,.,.,.,50.1µM,25.1µM
Cc1ccc(S(=O)(=O)c2nc(-c3ccccc3)oc2N2CCCC2)cc1,?,?,.,.,?,28.2µM
Cc1cc2nn(-c3ccc(F)cc3)nc2cc1NC(=O)c1cccc2c(Cl)cccc12,.,.,/,/,.,.
O=C(O)CN1C(=O)/C(=C2\SC(=S)N(C(Cc3ccccc3)C(=O)O)C2=O)c2ccccc21 (stereo unspecified),.,.,.,.,56µM,.
Cc1c(C)n(CCc2ccccc2)c2ncnc(NCCCO)c12,.,/,.,/,?,?
CCOc1ccc(N(CC(=O)Nc2ccc(OC)cc2OC)S(=O)(=O)c2c(C)[nH]c(=O)[nH]c2=O)cc1,.,.,-85,-92,?,.
Nc1nc2ccc(C(=O)NCCOC(=O)C3CCCCC3)cc2s1,.,.,-77.1,/,.,.
c1ccc2cc(OCCOCCOc3ccc4ccccc4c3)ccc2c1,.,?,.,.,.,.
SMILES,HP1b binding inh,TDP1 block,Six1-Eya2 blk,CtBP-E1A inh,BAZ2B block,JMJD2A Tudor
CCn1c(=O)c2sccc2n2c(CCC(=O)N3CCN(c4ccccc4OC)CC3)nnc12,.,.,/,/,.,.
Cc1ccc2nc(/C(C#N)=C/c3ccc(O)c(O)c3)[nH]c2c1,?,.,.,.,7.9µM,16µM
COc1cccc2c(SCC(=O)N/N=C/c3ccccc3)cc(C)nc12,.,.,.,.,.,.
COc1ccccc1C(=O)N1CCC(N2CCN(c3ccccc3)CC2)CC1,?,.,.,.,50µM,2.5µM
O=C(O)Cc1cc(F)c(S(=O)(=O)N2CCN(S(=O)(=O)c3ccc4c(c3)OCCO4)CC2)cc1F,/,?,/,/,/,.
CCCC(CCC)C(=O)Nc1nnc2n1CCS2,.,.,/,/,.,?

# High-throughput results (PubChem BioAssay)
